# Measured values taken from paper PMC5540273 (PLoS ONE, 2017).
# Assays:
# Details in all cases: concentration: 1 μM, replicates: in singlicate; n = 1
# CAMK4 = system: CAMK4
# CAMKK1 = system: CAMKK1
# CAMKK2 = system: CAMKK2
# CASK = system: CASK
# CDC2L1 = system: T1, CDC2L1
# T1 construct: gene CDK11B
# CDC2L2 = system: CDC2L2
# CDC2L5 = system: T2, CDC2L5
# T2 construct: gene CDK13
# CDK11 = system: T3, CDK11
# T3 construct: gene CDK19
# CDK2 = system: CDK2
# CDK3 = system: CDK3
# CDK4-cyclinD1 = system: CDK4-cyclinD1
# CDK4-cyclinD3 = system: CDK4-cyclinD3
# CDK4 = system: CDK4
# CDK5 = system: CDK5
# CDK7 = system: CDK7
# CDK8 = system: CDK8
# CDK9 = system: CDK9
# CDKL1 = system: CDKL1
# CDKL2 = system: CDKL2
# CDKL3 = system: CDKL3
# 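Further: KINOMEscan kinase panel screen.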
SMILES,%Inh (CAMK4),%Inh (CAMKK1),%Inh (CAMKK2),%Inh (CASK),%Inh (CDC2L1),%Inh (CDC2L2),%Inh (CDC2L5),%Inh (CDK11),%Inh (CDK2),%Inh (CDK3),%Inh (CDK4-cyclinD1),%Inh (CDK4-cyclinD3),%Inh (CDK4),%Inh (CDK5),%Inh (CDK7),%Inh (CDK8),%Inh (CDK9),%Inh (CDKL1),%Inh (CDKL2),%Inh (CDKL3)
O=C(Nc1n[nH]c2cc(-c3ccsc3)ccc12)C1CC1 [SB-732932],0%,9%,0%,23%,13%,3%,47%,5%,57%,38%,14%,0%,86%,14%,21%,0%,17%,10%,94.7%,36%
COc1nccc(-c2c(-c3ccc(F)cc3)ncn2CCCN2CCOCC2)n1 [SB-282852],17%,10%,3%,8%,0%,0%,28%,3%,0%,6%,44%,15%,100%,0%,27%,55%,0%,31%,36%,0%
FC(F)(F)c1ccccc1-c1cc(-c2c[nH]nc2-c2ccccn2)ccn1 [GW679396],0%,5%,21%,17%,0%,0%,0%,0%,0%,0%,17%,0%,32%,0%,0%,9%,4%,0%,6%,0%
O=C(Nc1n[nH]c2nc(-c3cccs3)c(Br)cc12)C1CC1 [SB-735297],0%,0%,0%,13%,1%,12%,24%,0%,77%,26%,0%,0%,0%,0%,16%,0%,0%,34%,96.4%,0%
COC(=O)c1cccc(NC(=O)NC2CCN(c3ccnc(Nc4ccc(F)cc4)n3)C2)c1 (centres unmarked) [GSK1379725],0%,0%,0%,25%,0%,0%,0%,68%,0%,4%,0%,0%,6%,0%,0%,41%,0%,0%,82%,0%
Cc1c(Cn2c3ccccc3n3c(=O)cc(N4CCOCC4)nc23)cccc1C(F)(F)F [GSK2306394],8%,69%,5%,0%,100%,0%,0%,0%,0%,0%,0%,0%,0%,0%,0%,0%,100%,0%,16%,0%
Cc1ccc(NC(=O)Nc2ccccc2)cc1-c1ccc(C(=O)Nc2ccncc2)cc1 [GSK1398471],0%,0%,19%,0%,0%,13%,0%,11%,1%,0%,0%,0%,0%,0%,0%,0%,0%,0%,23%,1%
CCn1c(-c2c(N)noc2C)nc2cnccc21 [SB-737856],0%,13%,0%,0%,0%,8%,98.8%,7%,0%,0%,0%,9%,0%,8%,0%,0%,0%,17%,22%,0%
COc1ccc2cc(-c3nc(-c4ccccc4C(C)C)[nH]c3-c3ccncc3)ccc2c1 [SB-660566],7%,8%,0%,7%,0%,2%,0%,33%,0%,13%,0%,19%,9%,0%,0%,0%,0%,0%,9%,0%
COc1ccc(-c2coc3ccc(-c4nnc(C)o4)cc23)cc1,13%,0%,16%,0%,0%,0%,21%,0%,0%,0%,0%,0%,0%,0%,0%,0%,0%,24%,0%,0%
COc1ccc(CSc2nnc(-c3ccc4c(c3)CCO4)o2)cc1,0%,1%,15%,0%,0%,0%,90%,0%,0%,0%,0%,0%,0%,0%,0%,0%,0%,0%,0%,0%
Cc1ccc(-c2nc(Nc3ccncc3)c3ccccc3n2)s1 [GSK189015],26%,0%,7%,0%,0%,17%,0%,9%,24%,0%,0%,0%,0%,100%,0%,3%,5%,0%,0%,0%
O=C(Nc1n[nH]c2nc(-c3cccs3)c(Br)cc12)C1CCCC1 [SB-743341],0%,7%,0%,12%,1%,0%,13%,0%,75%,67%,11%,40%,16%,24%,60%,75%,27%,10%,87%,0%
COC(=O)c1cccc(NC(=O)NC2CCN(c3ccnc(Nc4ccc(OC)cc4)n3)C2)c1 (centres unmarked) [GSK1379746],0%,0%,0%,2%,0%,32%,0%,76%,5%,9%,34%,0%,19%,0%,0%,48%,1%,14%,77%,0%
CN1c2ccc(-c3ccc(C(N)=O)cc3)cc2-c2[nH]ncc2S1(=O)=O,16%,100%,21%,1%,0%,0%,2%,0%,0%,0%,27%,0%,0%,0%,0%,28%,0%,22%,31%,0%
CS(=O)(=O)CCNCc1nc(-c2ccc3ncnc(Nc4ccc5c(cnn5Cc5ccccc5)c4)c3c2)cs1.Cl.Cl [GW569716],0%,4%,1%,0%,0%,0%,0%,0%,0%,1%,41%,0%,39%,18%,0%,41%,0%,0%,11%,100%
NS(=O)(=O)c1cccc(N/C=C2\C(=O)Nc3ccc(S(=O)(=O)Cc4c(Cl)cccc4Cl)cc32)c1 [GSK398099],0%,72%,60%,27%,0%,9%,0%,0%,0%,24%,0%,18%,0%,0%,0%,0%,0%,100%,37%,0%
COc1ccc(Nc2nccc(N3CCC(NC(=O)C(C)c4ccc(Cl)cc4)C3)n2)cc1 (centres unmarked) [GSK1379735],0%,18%,5%,48%,6%,6%,0%,21%,0%,24%,0%,0%,23%,0%,0%,35%,0%,100%,29%,0%
Cl.Cl.Cl.N#Cc1ccc(CCNc2nccc(-c3cccc(CN4CCNCC4)c3)n2)cc1 [GSK2137462],1%,35%,22%,0%,0%,6%,0%,0%,0%,0%,0%,24%,0%,0%,69%,0%,22%,2%,6%,0%
